Experimental data as given in PubChem BioAssay (NCI).
About 83,000 compounds went through this panel and 20% of them were active in at least one assay; those are over-represented in the sample as a whole.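 Single-concentration screen, 48 h exposure, 96-well plates. Endpoint: percent growth. Below 10 = active.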 Unmarked numbers belong to inactive results. The source made the active and inactive calls.

Each molecule was assayed on HL-60(TB) leukemia (assay: NCI-60 one-dose screen, 48 h (100 = growth as untreated, 0 = no growth, -100 = all killed)). Conditions: 10 µM unless noted.

Q: Which growth does the source give for `Cc1ccc(S(=O)(=O)N/N=C/c2cn(-c3ccc(F)cc3)nc2-c2ccc(S(C)(=O)=O)cc2)cc1` here?
A: 97.5%

Q: How did the growth turn out when `O=C1[C@@H]2Cc3c([nH]c4ccccc34)[C@H](c3ccc(Cl)cc3)N2C(=O)CN1C1CCN(Cc2ccccc2)CC1` was run?
A: 17.6%

Q: With `O=C1c2c(c3c4cccnc4[nH]c3c3ccc4ccccc4c23)C(=O)N1CCO` as the molecule, how does the growth read?
A: 97.1%

Q: For `C=C(C=O)[C@@H]1CC[C@]2(C(=O)O)CC[C@]3(C)C(CC[C@@H]4[C@@](C)(CCC#N)[C@H](C(=C)C=O)CC[C@]43C)[C@@H]12` (some centres undefined), which growth is on record?
A: 2.63% (active)

Q: With `CC(=O)Nc1nc(C)c(-c2csc(Nc3ccccc3)n2)s1` as the molecule, how does the growth read?
A: 33.6%

Q: For `COc1ccc(/C=N/NC(=O)c2[nH]c3ccc(Br)cc3c2-c2ccccc2)s1`, which growth is on record?
A: -44.2% (active)

Q: Which growth does the source give for `O=C1CCCC2=C1C(c1c[nH]c3ccc(Br)cc13)Cc1cc(Br)ccc1N2` (centres undefined) here?
A: 12.9%

Q: `C#CCOc1cccc(-c2nc(N)nc(Nc3ccccc3SSc3ccccc3Nc3nc(N)nc(-c4cccc(OCC#C)c4)n3)n2)c1` was tested. Which growth did it give?
A: 23.7%

Q: How did the growth turn out when `C=C(C)[C@@H]1CC[C@]2(C(=O)NCCCCCN(CCC#N)CCC#N)CC[C@]3(C)[C@H](CC[C@@H]4[C@@]5(C)CCC(=O)C(C)(C)[C@@H]5CC[C@]43C)[C@@H]12` was run?
A: 127%

Q: How did the growth turn out when `Nc1nc(Nc2ccccc2SSc2ccccc2Nc2nc(N)nc(-c3ccc4ccccc4c3)n2)nc(-c2ccc3ccccc3c2)n1` was run?
A: 112%

Q: For `COc1ccc(-c2cnc(NC(=O)CCCCCCNC(=O)C(O)(O)C(F)(F)F)s2)cc1`, which growth is on record?
A: 10.5%

Q: For `Cc1ccc(C(=O)Nc2ccc(CNCCN3CCOCC3)c(C(F)(F)F)c2)cc1C#Cc1cnc2cccnn12`, which growth is on record?
A: -21.3% (active)

Q: `Cc1csc(Nc2cccc(Nc3nc(C)cs3)c2)n1` was tested. Which growth did it give?
A: 77.3%

Q: Which growth does the source give for `CCNC(=O)Oc1ccc(/C(=C(/C)c2ccccc2)c2ccc(OCCN3CCCC3)cc2)cc1` here?
A: 50.7%

Q: `Cc1ccc2sc3c(c2c1)OC(N)=C(C#N)C3c1cccc(F)c1` (centres undefined) was tested. Which growth did it give?
A: -0.493% (active)

Q: With `COc1ccc(S(=O)(=O)NCCCNc2nccc(-c3cn(C(C)(C)C)nc3-c3ccc(Cl)c(OC)c3)n2)cc1` as the molecule, how does the growth read?
A: 124%

Q: Which growth does the source give for `c1n[nH]cc1-c1nc2ccc3[nH]ncc3c2c2c1CCCC2` here?
A: 22.5%

Q: With `CCOC(=O)c1cccc(NC2=C(Cl)C(=O)C(C)=C(C)C2=O)c1` as the molecule, how does the growth read?
A: 31.2%

Q: With `Cn1ncc2ncc(-c3ccc4ncc(C#N)c(N5CCc6cc(F)c(Cl)cc65)c4c3)cc21` as the molecule, how does the growth read?
A: 26.7%

Q: How did the growth turn out when `COc1ccc(NC(=O)Cn2cc(CN3C(=O)c4ccc([N+](=O)[O-])cc4C3=O)nn2)cc1` was run?
A: 95.1%

Q: How did the growth turn out when `CCNC(=O)Oc1ccc(/C(=C(/C)c2ccccc2)c2ccc(OCCN3CCCCCC3)cc2)cc1` was run?
A: -19.2% (active)

Q: `C#Cc1nc(C(=O)NCCCCCCC(=O)NO)cs1` was tested. Which growth did it give?
A: -51.7% (active)

Q: Which growth does the source give for `COc1cc(/C=N/n2cnc3oc(-c4ccccc4)cc3c2=N)cc(CN2CCN(C)CC2)c1O` here?
A: 110%

Q: `COc1ccc(Cn2cc3c(c2-c2cc(OC)c(OC)c(OC)c2)CCc2c(CN4CCOCC4)noc2-3)cc1` was tested. Which growth did it give?
A: 1.3% (active)

Q: How did the growth turn out when `CCC(=C(c1ccc(OCCN(C)C)cc1)c1ccc(OCCN(C)C)cc1)c1ccc(Cl)cc1` was run?
A: -59.5% (active)

Q: For `N#Cc1c(-c2cccs2)cc(-c2cnccn2)nc1SCC(=O)c1ccc(F)cc1`, which growth is on record?
A: 131%

Q: How did the growth turn out when `CCS(=O)(=O)Nc1ccc(C(=O)CC2(O)C(=O)Nc3ccccc32)cc1` (centres undefined) was run?
A: 102%

Q: `COc1ccc(C2CC(c3cccc(OCCCCOc4cccc(C5=NOC(c6ccc(OC)cc6)C5)c4)c3)=NO2)cc1` (centres undefined) was tested. Which growth did it give?
A: 89.6%

Q: Which growth does the source give for `O=C(CSc1nnc(-c2cccs2)n1-c1ccccc1)Nc1ccccc1F` here?
A: 66.3%
